# Several values for one entry are separate records, joined by “and”; a condition that tells them apart may be missing. Identical values can stand only once. Inconclusive results are not listed. The source holds several records for some structures; these can differ, active in one and inactive in another. Activity calls are given as the source filed them. Rule for the calls: active = hit-call score of the fitted dose curve at least 0.9, where 1 is the maximum; inconclusive = response in the unintended direction; inactive = score below 0.9.
# Molecular target: human Phosphoinositide 3-kinase alpha (PI3Ka), PIK3CA (gene 5290) (UniProt P42336)
# Sequence (P42336 whole entry, looked up): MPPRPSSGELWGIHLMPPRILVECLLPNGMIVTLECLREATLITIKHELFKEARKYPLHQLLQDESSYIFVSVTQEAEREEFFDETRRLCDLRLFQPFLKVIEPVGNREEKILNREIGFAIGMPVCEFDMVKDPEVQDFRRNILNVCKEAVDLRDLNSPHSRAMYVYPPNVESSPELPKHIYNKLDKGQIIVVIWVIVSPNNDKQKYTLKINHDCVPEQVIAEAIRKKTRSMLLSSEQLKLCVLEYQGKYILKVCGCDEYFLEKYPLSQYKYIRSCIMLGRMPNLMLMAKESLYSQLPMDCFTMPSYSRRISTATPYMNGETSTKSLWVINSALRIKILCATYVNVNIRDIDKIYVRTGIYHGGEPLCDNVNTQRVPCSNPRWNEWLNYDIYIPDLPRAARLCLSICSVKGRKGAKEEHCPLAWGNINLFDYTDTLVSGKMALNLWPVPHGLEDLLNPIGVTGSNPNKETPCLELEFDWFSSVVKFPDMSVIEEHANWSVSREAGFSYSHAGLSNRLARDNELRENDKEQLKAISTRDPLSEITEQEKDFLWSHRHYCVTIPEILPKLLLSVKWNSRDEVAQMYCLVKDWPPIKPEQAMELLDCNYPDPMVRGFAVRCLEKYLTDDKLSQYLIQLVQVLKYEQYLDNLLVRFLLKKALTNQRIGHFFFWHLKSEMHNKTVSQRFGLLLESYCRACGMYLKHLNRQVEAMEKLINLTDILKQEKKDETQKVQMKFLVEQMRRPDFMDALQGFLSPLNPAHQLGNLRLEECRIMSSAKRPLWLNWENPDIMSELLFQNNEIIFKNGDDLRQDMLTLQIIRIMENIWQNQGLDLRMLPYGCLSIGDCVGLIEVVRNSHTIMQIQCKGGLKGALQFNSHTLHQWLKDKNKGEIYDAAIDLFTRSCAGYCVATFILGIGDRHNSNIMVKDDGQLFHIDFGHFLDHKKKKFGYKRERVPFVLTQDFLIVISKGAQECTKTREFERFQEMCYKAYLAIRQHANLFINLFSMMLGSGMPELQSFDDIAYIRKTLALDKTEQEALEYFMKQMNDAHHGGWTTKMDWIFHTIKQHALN
# Assay: NVS_ENZ_hPI3Ka: NovaScreen (NVS) Enzymatic Assay for human Phosphoinositide 3-kinase alpha (PI3Ka) (AID 2283196)
# Method in brief: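 Chemicals were first screened at 25 uM in duplicate, then hits were run as concentration series up to 50 uM. Enzyme activity was measured by fluorescence after mobility-shift separation, with loss of signal relative to DMSO taken as activity.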
Compound,outcome,AC50
CC1(C(=O)Nc2ccc(O)c(Cl)c2Cl)CCCCC1,inactive,–
CC(C)=CC1C(C(=O)OCN2C(=O)C3=C(CCCC3)C2=O)C1(C)C (stereo not drawn),inactive,–
CN(C)[C@@H]1C(=O)C(C(N)=O)=C(O)[C@@]2(O)C(=O)C3=C(O)c4c(O)cccc4[C@@](C)(O)[C@H]3[C@H](O)[C@@H]12,inactive,4.72 µM (active) and 4.22 µM (active) and 15.1 µM (active)
O=[N+]([O-])c1cc(C(F)(F)F)c(Cl)c([N+](=O)[O-])c1Nc1ncc(C(F)(F)F)cc1Cl,inactive,–
CC[C@H](C)[C@H]1O[C@]2(C=C[C@@H]1C)C[C@@H]1C[C@@H](C/C=C(\C)[C@@H](O[C@H]3C[C@H](OC)[C@@H](O[C@H]4C[C@H](OC)[C@@H](NC)[C@H](C)O4)[C@H](C)O3)[C@@H](C)/C=C/C=C3\CO[C@@H]4[C@H](O)C(C)=C[C@@H](C(=O)O1)[C@]34O)O2,–,7.94 µM (active)
Cc1ccn2nc(S(=O)(=O)Nc3c(F)cccc3F)nc2n1,inactive,–
CNC(=O)ON=C(C)SC,inactive,–

# Molecular target: PPP2CA (gene 5515) (UniProt P67775)
# Sequence (P67775 whole entry, looked up): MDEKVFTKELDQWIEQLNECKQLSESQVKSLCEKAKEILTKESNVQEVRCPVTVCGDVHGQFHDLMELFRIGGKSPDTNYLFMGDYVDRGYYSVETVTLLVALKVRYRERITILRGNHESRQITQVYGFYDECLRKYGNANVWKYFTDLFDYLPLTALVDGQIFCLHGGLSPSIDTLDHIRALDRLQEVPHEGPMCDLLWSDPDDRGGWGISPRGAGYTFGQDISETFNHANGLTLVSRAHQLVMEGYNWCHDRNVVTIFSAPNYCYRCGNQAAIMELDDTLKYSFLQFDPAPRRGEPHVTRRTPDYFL
# Assay: NVS_ENZ_hPPP2CA: NovaScreen (NVS) Enzymatic Assay for human Protein Phosphatase 2 Aatalytic subunit Alpha (PPP2CA) (AID 2283199)
# Description: NVS_ENZ_hPPP2CA is a biochemical, single-readout assay that uses extracted gene-proteins in a cell-free assay. Measurements were taken 1.33 hours after chemical dosing in a 384-well plate.NVS_ENZ_hPPP2CA is one of one assay component(s) measured or calculated from the NVS_ENZ_hPPP2CA assay. It is designed to make measurements of enzyme activity, a form of enzyme reporter, as detected with fluorescence intensity signals by Fluorescence and electrophoretic mobility shift technology.Data from the assay component NVS_ENZ_hPPP2CA was analyzed into 1 assay endpoint. This assay endpoint, NVS_ENZ_hPPP2CA, was analyzed in the positive analysis fitting direction relative to DMSO as the negative control and baseline of activity. Using a type of enzyme reporter, loss-of-signal activity can be used to understand changes in the enzymatic activity as they relate to the gene PPP2CA. Furthermore, this assay endpoint can be referred to as a primary readout, because this assay has produced multiple assay endpoints where this one serves a enzymatic activity function. To generalize the intended target to other relatable targets, this assay endpoint is annotated to the phosphatase intended target family, where the subfamily is serine/threonine phosphatase.
# Binding assays used specific radioligands (tritiated, iodinated) with non-radioactive competitive displacement ligands in agonist or antagonist protocols (as indicated) and various reference compounds and inhibitors to titrate specific binding to receptors and transporters. Most enzyme assays (CYPs, kinases, phosphatases, proteases, HDACs) used recombinant protein and specific substrates (fluorescence mostly, some colorimetric and radioactive) and inhibitors, followed by a biochemical separation of substrate and product. All assays for the biochemical HTS were initially run in duplicate at a single concentration (10 uM for CYP450 assays and 25 uM for all others). Assay-chemical combinations meeting a pre-defined threshold (e.g., 30% inhibition and other criteria defined below) were then run in singleton concentration-response format with maximum concentration of 20 uM for CYPs and 50 uM for all others. Each assay was run with positive and negative controls, and concurrent controls on every plate. The follow-up (secondary) screen tested active chemical-pairs in concentration series, as well as a few additional assays not tested in the primary screen, some selected negative inactives, and several cases re-run in the concentration series for confirmatory purposes.
Compound,outcome,AC50
CCC(=O)Nc1ccc(Cl)c(Cl)c1,inactive,–
CN(C)[C@@H]1C(=O)C(C(N)=O)=C(O)[C@@]2(O)C(=O)C3=C(O)c4c(O)cccc4[C@@](C)(O)[C@H]3[C@H](O)[C@@H]12,–,23.1 µM (active)
CC[C@H](C)[C@H]1O[C@]2(C=C[C@@H]1C)C[C@@H]1C[C@@H](C/C=C(\C)[C@@H](O[C@H]3C[C@H](OC)[C@@H](O[C@H]4C[C@H](OC)[C@@H](NC)[C@H](C)O4)[C@H](C)O3)[C@@H](C)/C=C/C=C3\CO[C@@H]4[C@H](O)C(C)=C[C@@H](C(=O)O1)[C@]34O)O2,–,16.8 µM (active)
CCOP(=S)(Oc1cnc(C(C)(C)C)nc1)OC(C)C (stereo not drawn),inactive,–

# Molecular target: Serine/threonine-protein phosphatase PP1-alpha catalytic subunit (Homo sapiens) (UniProt P62136)
# Sequence (P62136 whole entry, looked up): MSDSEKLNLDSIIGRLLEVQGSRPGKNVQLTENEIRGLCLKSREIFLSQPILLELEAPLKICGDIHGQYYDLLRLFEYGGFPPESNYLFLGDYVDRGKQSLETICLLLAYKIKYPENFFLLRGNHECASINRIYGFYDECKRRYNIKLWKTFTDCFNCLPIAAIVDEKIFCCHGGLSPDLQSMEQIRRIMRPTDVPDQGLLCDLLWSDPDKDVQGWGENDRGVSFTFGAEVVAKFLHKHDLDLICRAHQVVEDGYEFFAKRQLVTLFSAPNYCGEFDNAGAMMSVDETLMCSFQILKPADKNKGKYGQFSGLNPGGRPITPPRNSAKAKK
# Assay: NVS_ENZ_hPPP1CA: NovaScreen (NVS) Enzymatic Assay for human Protein Phosphatase 1 Aatalytic subunit Alpha (PPP1CA) (AID 2283200)
# Method in brief: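 Chemicals were first screened in duplicate at 25 uM, and those passing threshold (e.g. 30% inhibition) were run as concentration series to 50 uM. Cell-free recombinant protein, 1.33 h read, fluorescent substrate/product mobility-shift detection, normalised to DMSO.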
Compound,outcome,AC50
CCOP(=S)(OCC)Oc1cc(C)nc(C(C)C)n1,inactive,–
CCCCN(CC)c1c([N+](=O)[O-])cc(C(F)(F)F)cc1[N+](=O)[O-],inactive,–
CN(C)[C@@H]1C(=O)C(C(N)=O)=C(O)[C@@]2(O)C(=O)C3=C(O)c4c(O)cccc4[C@@](C)(O)[C@H]3[C@H](O)[C@@H]12,–,17.4 µM (active)
O=[N+]([O-])c1cc(C(F)(F)F)c(Cl)c([N+](=O)[O-])c1Nc1ncc(C(F)(F)F)cc1Cl,inactive,–
CCCCSP(=O)(SCCCC)SCCCC,–,10.4 µM (active)
CCOC(=O)CC(SP(=O)(OC)OC)C(=O)OCC (stereo not drawn),inactive,–
CCOP(=O)(OCC)Oc1cc(C)nc(C(C)C)n1,inactive,–
CCOP(=S)(OCC)SCCSCC,inactive,–

# Molecular target: human Protein Tyrosine Phosphatase Non-receptor Type 1 (PTPN1), PTPN1 (gene 5770) (UniProt P18031)
# Sequence (P18031 whole entry, looked up): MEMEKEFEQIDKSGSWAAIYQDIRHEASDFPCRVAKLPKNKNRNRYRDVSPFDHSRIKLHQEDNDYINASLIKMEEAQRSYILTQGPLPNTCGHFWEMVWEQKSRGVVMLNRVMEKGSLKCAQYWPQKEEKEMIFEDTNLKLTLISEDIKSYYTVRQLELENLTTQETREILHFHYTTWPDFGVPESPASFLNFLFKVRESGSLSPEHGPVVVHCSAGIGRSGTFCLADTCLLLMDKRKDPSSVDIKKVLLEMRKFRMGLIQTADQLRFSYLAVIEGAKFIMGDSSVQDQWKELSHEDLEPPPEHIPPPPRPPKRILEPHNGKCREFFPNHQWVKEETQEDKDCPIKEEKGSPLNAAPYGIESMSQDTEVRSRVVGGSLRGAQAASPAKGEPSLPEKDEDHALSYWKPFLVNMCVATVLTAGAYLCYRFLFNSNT
# Assay: NVS_ENZ_hPTPN1: NovaScreen (NVS) Enzymatic Assay for human Protein Tyrosine Phosphatase Non-receptor Type 1 (PTPN1) (AID 2283201)
# Method in brief: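 Chemicals were first tested in duplicate at 25 uM, and those passing threshold went on to singleton concentration series topping at 50 uM. Recombinant enzyme, specific substrate, product separated by mobility shift, fluorescence read at 1.33 h; activity loss relative to DMSO.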
Compound,outcome,AC50
S=C1NCCN1,inactive,–
CCOP(=S)(OCC)OC(Cl)C(Cl)(Cl)Cl (stereo not drawn),inactive,–
CN(C)[C@@H]1C(=O)C(C(N)=O)=C(O)[C@@]2(O)C(=O)C3=C(O)c4c(O)cccc4[C@@](C)(O)[C@H]3[C@H](O)[C@@H]12,–,23.1 µM (active)

# Molecular target: Tyrosine-protein phosphatase non-receptor type 11 (Homo sapiens) (UniProt Q06124)
# Sequence (Q06124 whole entry, looked up): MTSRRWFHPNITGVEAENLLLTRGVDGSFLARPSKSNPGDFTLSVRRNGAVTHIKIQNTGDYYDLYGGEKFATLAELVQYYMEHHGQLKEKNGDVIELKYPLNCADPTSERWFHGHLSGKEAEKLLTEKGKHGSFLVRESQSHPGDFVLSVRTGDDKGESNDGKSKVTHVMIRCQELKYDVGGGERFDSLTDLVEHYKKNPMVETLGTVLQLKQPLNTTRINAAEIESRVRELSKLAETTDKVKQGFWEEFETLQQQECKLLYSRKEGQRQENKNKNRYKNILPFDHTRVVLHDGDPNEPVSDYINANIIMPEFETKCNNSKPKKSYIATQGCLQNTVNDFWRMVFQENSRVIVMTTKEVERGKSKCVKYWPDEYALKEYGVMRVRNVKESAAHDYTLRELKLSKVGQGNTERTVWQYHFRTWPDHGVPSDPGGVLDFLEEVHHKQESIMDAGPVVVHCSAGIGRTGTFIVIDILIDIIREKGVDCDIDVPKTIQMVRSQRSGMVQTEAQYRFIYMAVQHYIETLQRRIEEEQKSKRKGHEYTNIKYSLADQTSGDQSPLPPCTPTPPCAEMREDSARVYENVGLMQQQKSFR
# Assay: NVS_ENZ_hPTPN11: NovaScreen (NVS) Enzymatic Assay for human Protein Tyrosine Phosphatase Non-receptor Type 11 (PTPN11) (AID 2283202)
# Method in brief: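 Compounds first tested in duplicate at 25 uM; those reaching ~30% inhibition rerun in singleton concentration-response, top 50 uM. Phosphatase activity measured after 0.5 h by fluorescence with mobility-shift separation, relative to DMSO.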
Compound,outcome,AC50
CCC(=NOC/C=C/Cl)C1=C(O)CC(C2CCOCC2)CC1=O (stereo not drawn),inactive,–
S=C1NCCN1,inactive,–
CN(C)[C@@H]1C(=O)C(C(N)=O)=C(O)[C@@]2(O)C(=O)C3=C(O)c4c(O)cccc4[C@@](C)(O)[C@H]3[C@H](O)[C@@H]12,–,10.9 µM (active) and 2.67 µM (active)
CNC(=O)Oc1cccc2c1OC(C)(C)O2,inactive,–
C=C(C)[C@H]1Cc2c(ccc3c2O[C@@H]2COc4cc(OC)c(OC)cc4[C@@H]2C3=O)O1,inactive,–
